Compound activity (PubChem)
Rab9 prom act: qHTS Assay for Rab9 Promoter Activators; Huh7 Rab9 promoter-luciferase reporter, luminescence, 24 h; actives 2.8% (n = 320,000); Potency, µM (top dose mostly 9.22 µM), for inactives: at the highest dose activation, negative = inhibition, most hits filed as activators; AID 485297, 2010; note: % of control where 0% means no effect; nearly all actives have a fitted effect of over 60% in size
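Rab9 promoter-driven luciferase in stably transfected Huh7 cells; 1500 cells/well rested 2 h, exposed to compound in DMSO for 24 h at 37 °C, 5% CO2. Luminescence read 10 min after adding luciferase reagent at ambient temperature.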
NPC1 prom act: qHTS Assay for NPC1 Promoter Activators; Huh7 NPC1 promoter luciferase reporter, 24 h; Potency, µM (top dose mostly 9.22 µM), for the others: at the highest dose activation, most hits filed as activators; AID 485313, 2010; actives 2.4% (n = 320,000); note: % of control where 0% means no effect; nearly all actives have a fitted effect of over 60% in size
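Quantitative HTS used a cell-based reporter: Huh7 cells stably bearing the NPC1 promoter upstream of luciferase were treated with compounds for 24 h, and promoter activation was read as luminescence.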
FLuc counter: qHTS profiling assay for firefly luciferase inhibitor/activator using purifed enzyme and Km concentrations of substrates (counterscreen for miR-21 project) | purified FLuc, Km substrates, luminescence inhibition | Potency, µM (doses to about 57.5 µM), for inactives: top-dose activity change, negative = inhibition, hits mostly inhibitors | actives 6.9% (n = 360,000);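 note: plate controls were vehicle for no effect and reference inhibitor for full effect; nearly all actives have a fitted effect of over 55% in size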
Target sequence (P08659 whole entry, looked up): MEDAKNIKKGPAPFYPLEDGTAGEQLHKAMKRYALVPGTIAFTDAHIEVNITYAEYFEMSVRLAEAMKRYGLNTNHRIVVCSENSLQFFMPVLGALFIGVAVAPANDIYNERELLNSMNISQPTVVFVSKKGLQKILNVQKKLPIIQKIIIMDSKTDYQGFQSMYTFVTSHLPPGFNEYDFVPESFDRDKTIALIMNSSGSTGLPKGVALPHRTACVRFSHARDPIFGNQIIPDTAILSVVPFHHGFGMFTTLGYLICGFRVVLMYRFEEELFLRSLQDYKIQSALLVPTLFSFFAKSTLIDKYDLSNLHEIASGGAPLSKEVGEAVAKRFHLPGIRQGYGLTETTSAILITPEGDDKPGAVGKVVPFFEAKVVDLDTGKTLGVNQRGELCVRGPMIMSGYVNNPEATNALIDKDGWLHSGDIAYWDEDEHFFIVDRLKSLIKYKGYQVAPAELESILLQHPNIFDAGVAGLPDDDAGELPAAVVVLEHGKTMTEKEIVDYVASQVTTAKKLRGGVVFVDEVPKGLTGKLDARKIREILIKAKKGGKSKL
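Biochemical qHTS of compounds, final roughly 60 µM downward over six points, against 10 nM purified firefly luciferase using Km concentrations of substrates (10 uM D-luciferin, 10 uM ATP) in Tris acetate pH 7.5 buffer; luminescence output.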
ELG1 genotoxic: qHTS screen for small molecules that induce genotoxicity in human embryonic kidney (HEK293T) cells expressing luciferase-tagged ELG1 | actives 1.3% (n = 330,000) | Potency, µM (doses to about 46 µM), for the others: at the top dose activity change, positive = activation, most hits filed as activators | HEK293T ELG1-luciferase reporter, luminescence, 16 h | AID 504466, 2011; note: % of control where 0% means no effect; nearly all actives have a fitted effect of over 60% in size
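Quantitative HTS format in 1536-well plates. HEK293T ELG1-luciferase reporter cells receive test compound and are incubated 16 hr at 37 °C, 5% CO2; ONE-Glo added, 30 min room temperature, then luminescence read.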
SMN2 splice up: qHTS Assay for Enhancers of SMN2 Splice Variant Expression. HEK293 SMN2-luciferase splicing reporter, luminescence, 30-36 h. Potency, µM (series often up to 46.1 µM), for inactives: at the top dose activity change, positive = activation, actives largely listed as activators. actives 2.8% (n = 210,000); note: % of control where 0% means no effect; nearly all actives have a fitted effect of over 55% in size
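qHTS luciferase splicing reporter: luminescence rises when SMN2 exon 7 is included in transfected HEK293 cells. Compound exposure lasted 30-36 h at 37C, with 4.5 mM final sodium butyrate as control, followed by a ONE-Glo read.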
ELG1 repair inh: qHTS screen for small molecules that inhibit ELG1-dependent DNA repair in human embryonic kidney (HEK293T) cells expressing luciferase-tagged ELG1 | actives 2.3% (n = 330,000) | AID 504467, 2011 | Potency, µM (top dose mostly 46.1 µM), for the others: at the top dose activity change, negative = inhibition, actives largely listed as inhibitors | HEK293T ELG1-luciferase reporter, luminescence, 16 h; DNA damage induced by 5-fluorouridine; note: % is set by controls: 0 for no effect and ±100 for the full control effect; nearly all actives have a fitted effect of over 55% in size
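Cells (2,000 per well) received 5-fluorouridine plus test compound or DMSO and were incubated 16 hr at 37 °C, 5% CO2. Luciferase activity was read by luminescence 30 min after ONE-Glo addition; signal suppression marked inhibition of damage-induced ELG1 function.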
Active calls of the source: *; u = inconclusive; x = not tested or not shown; [ ] = remark or other dose. Shown are actives, neighbours in structure and some others; about 9.3% of the full set was active somewhere. Calls come from the whole dose curve; as a rule, active = well fitted curve in the direction sought with a large enough effect; inconclusive = small, poorly fitted or top-dose-only effect, or another doubt; inactive = no such curve, though single readings can be large; an effect the other way counts as inactive or inconclusive. Potency is the fitted concentration of half-maximal effect.

SMILES	Rab9 prom act	NPC1 prom act	FLuc counter	ELG1 genotoxic	SMN2 splice up	ELG1 repair inh
CC(C)(C)Nc1ncnc2sc(-c3ccccc3)cc12	-1%	-1%	u	-4%	x	u
CC(=O)N/N=C/c1cc(C(C)(C)C)cc(/C=N/NC(C)=O)c1O	-1%	-3%	1%	0%	-46%	15µM*
O=C(O)CSc1ccc2ccccc2n1	-4%	2%	1%	-2%	-9%	11%
COc1ccc(NC(=O)c2cc(-c3ccco3)on2)cc1OC	2%	2%	-5%	u	x	u
COC(=O)NNC(=O)c1ccccc1OC	-3%	4%	-2%	0%	9%	2%
Cc1nc(C)c(C(=O)N2CCCC(C(=O)c3ccc4ccccc4c3)C2)s1 (configuration not stated)	0%	7%	-2%	-9%	x	-27%
CCOc1ccc(CNC(=O)c2cc3c(s2)-c2ccccc2OC3)cc1	x	x	3%	x	-15%	x
Cc1ccc(C2N3CC4(C)CN2CC(c2ccccc2)(C3)C4=O)cc1 (configuration not stated)	x	x	5%	x	5%	x
Cc1ccc(C)c(-n2c(C)cc(/C=N/NC(=O)c3c(C)nc4cc(C)ccn34)c2C)c1	-3%	-1%	-20%	-2%	-4%	18µM*
CCN1CCCC(OC(=O)c2cc(-c3ccccc3Cl)nc3ccccc23)C1 (configuration not stated)	2%	-5%	-3%	-9%	-3%	-10%
COC(=O)c1cccc(NC(=O)C2COc3ccccc3O2)c1 (configuration not stated)	u	u	17µM*	18µM*	9%	u
O=C(CN1C(=O)S/C(=C\c2ccccc2)C1=O)NCCCn1ccnc1	0%	-4%	-13%	-2%	x	8%
CC(=O)Nc1ccc(N/C=C/C(=O)c2ccc(C)o2)cc1	u	4µM*	8.5µM*	u	-10%	u
CCc1ccc(Sc2cc(C(=O)NCCCN3CCCC(C)C3)c3ccccc3n2)cc1 (configuration not stated)	x	x	-1%	x	x	x
O=C(Nc1nc2c(F)cccc2s1)c1ccc2c(c1)OCCO2	x	x	0.54µM*	x	x	x
CCOC(=O)c1[nH]c2ccc(C)cc2c1N	2.5µM*	2.2µM*	5.4µM*	u	11µM*	u
N#C/C(=C/c1ccc(N2CCOCC2)o1)C(=O)NC1CCCCC1	24%	3%	12µM*	3%	x	-4%
CCc1ccc(NC(=O)C2CCN(S(=O)(=O)c3cccs3)CC2)cc1	0%	-2%	-4%	-6%	x	u
CCn1cc(Cl)c(C(=O)Nc2cccc(CN3CCOCC3)c2)n1	19%	24%	-1%	0%	x	13%
Cc1cc2oc(C(=O)Nc3ccc(S(=O)(=O)Nc4onc(C)c4C)cc3)cc(=O)c2cc1C	x	x	u	x	2%	x
Cc1[nH]c2ccccc2c1/C=N/NC(=O)c1cc(C(C)(C)C)[nH]n1	0%	14%	12µM*	-5%	x	-2%
CCCCn1cnc2c([nH]c3ccccc32)c1=O	2%	16%	u	4%	0%	u
O=c1oc2cc(O)ccc2c2oc3cc(O)ccc3c12	1%	1%	19µM*	7%	-23%	u
O=C(Nc1ccccc1OC(=O)c1ccc(Cl)cc1)c1ccc(Cl)cc1	3.2µM*	u	-10%	16%	31%	u
CCOC(CCn1c(SCc2ccc([N+](=O)[O-])cc2)nc2ccccc2c1=O)OCC	-6%	-3%	-2%	-6%	-35%	15µM*
SMILES	Rab9 prom act	NPC1 prom act	FLuc counter	ELG1 genotoxic	SMN2 splice up	ELG1 repair inh
CCOC(=O)C(C)N1C(=O)S/C(=C/c2cc(C)n(-c3ccncc3)c2C)C1=O (configuration not stated)	21%	0%	u	-5%	-20%	u
Nc1ccccc1C#CC(=O)c1ccccc1	-2%	0%	6µM*	-1%	x	-1%
Cc1csc(NC(=O)Nc2ccc(Cl)cc2)n1	u	26%	u	u	-5%	u
Cc1ccc(S(=O)(=O)N2CCOCC2)cc1NC(=O)CSc1nnc2cc(C)c3ccccc3n12	-3%	0%	u	-6%	-37%	18µM*
O=C(Nc1c(C(=O)N2CCN(c3ccccn3)CC2)oc2ccccc12)c1ccc([N+](=O)[O-])cc1	3%	2%	6.7µM*	-3%[9.26 µM]	x	-7%
O=C(CSc1nc2ccccc2s1)Nc1cc(S(=O)(=O)N2CCOCC2)ccc1Cl	0%	0%	u	0%	-17%	23µM*
O=C(O)c1ccc2c(c1)C(=O)N([C@]1(C(=O)O)CC1c1ccccc1)C2=O (some centres not stated)	2%	1%	0%	x	x	x
CC(C)c1ncc(S(=O)(=O)c2ccc(C(F)(F)F)cn2)c(N)n1	-6%	0%	0%	2%	x	6%
O=C(Nc1nc2ccc(SC(F)F)cc2s1)c1ccc(NS(=O)(=O)c2ccc(F)c(F)c2)cc1	25%	13%	15µM*	-3%	-4%	-23%
Cc1cccc(NC(=O)c2cccc(NC3=NC4CS(=O)(=O)CC4S3)c2)c1 (configuration not stated)	2%	-4%	-6%	-3%	x	u
Cn1c(-c2ccccc2F)cc2onc(-c3ccccc3)c2c1=O	0.4µM*	0.32µM*	0.54µM*	0.46µM*	x	u
CC(=O)Nc1cccc(C(=O)N/N=C/c2ccc(F)cc2)c1	1.4µM*	2.8µM*	6µM*	16µM*	27%[1.84 µM]	u
O=C(O)c1ccccc1NS(=O)(=O)c1ccc2ccccc2c1	8%	1%	15µM*	12%	x	u
CC(C)(C(=O)O)n1cncn1	1%	1%	-2%	-1%	3%	1%
CSc1ccccc1-c1nnc(-c2ccc(Cl)cc2Cl)o1	3.2µM*	u	2.1µM*	u	u	u
COc1ccc(/C(N)=N/OC(=O)c2ccc3c(c2)OCO3)cc1OC	u	u	3µM*	u	u	u
CCC(=O)Oc1c(Sc2ccc(Cl)cc2)c(C)nn1C(C)(C)C	x	x	-12%	x	-12%	x
CCOC(=O)c1c(C)[nH]c(C(=O)OCCOc2ccc(Cl)cc2)c1C	10%	17%	-17%	u	15%	u
